Source: PubChem BioAssay
Values joined by “and” are separate entries in the source; they are usually repeats but may differ in a detail not shown here. Identical values can stand only once. Active and inactive are the calls of the source. Unless noted, how the calls were made is not given here.

Legend:
[1] = test system: Wnt5a (protein binding on small-molecule microarray); experiment: small molecules binding Wnt5a protein – biophysical, small-molecule microarray, 635/667 nm fluorescence, primary screen (AID 1142); conditions: 635 nm fluorescence, higher = more signal;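 further: fluorescence read at 667 nm with signal to noise per printed feature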
[2] = ATP-based viability of Huh7 replicon cells – cell-based, CellTiter-Glo luminescence, basal, 48 h, cytotoxicity control for HCV replication inhibitor project, primary screen (AID 1143); conditions: higher = more signal, called active from +8 up or from −8 down;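 further: Huh7 hepatoma cells carrying a hepatitis C replication reporter with no stimulus; test concentration not given here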
[3] = Pseudomonas biofilm growth suppression – PAO1 strain, BacTiter-Glo luminescence, LB-PBS, primary screen (AID 1144); conditions: P. aeruginosa PAO1 biofilm, 12 h, higher = more signal
[4] = basal CRE-LacZ reporter activity in PC12 – cell-based, unstimulated, primary screen (AID 1145); conditions: no forskolin, luminescence, 4.5 h, higher = more signal, called active from +8 up or from −8 down
[5] = forskolin-driven CRE-LacZ activity in PC12 – cell-based, CRE-LacZ reporter, forskolin-stimulated, primary screen (AID 1146); conditions: luminescence, 4.5 h, higher = more signal, called active from +8 up or from −8 down;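 further: PC12 cells with 6xCRE LacZ reporter stimulated by forskolin 10 µM; beta-galactosidase reporter signal reflecting CREB driven transcription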
[6] = molecular target: Streptavidin (Streptomyces avidinii) (UniProt P22629); experiment: compounds binding control protein streptavidin – biophysical, small-molecule microarray, 635/667 nm fluorescence, artefact control for SMM compound annotation, primary screen (AID 1147); conditions: higher = more signal;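 further: signal reflects streptavidin binding to arrayed compounds as a control protein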
Streptavidin (Streptomyces avidinii), sequence (P22629 whole entry, looked up): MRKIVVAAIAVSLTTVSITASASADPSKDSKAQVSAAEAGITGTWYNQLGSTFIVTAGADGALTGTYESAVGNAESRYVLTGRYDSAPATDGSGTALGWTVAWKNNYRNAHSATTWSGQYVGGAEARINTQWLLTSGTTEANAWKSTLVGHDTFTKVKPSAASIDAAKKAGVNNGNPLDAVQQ

[7] = probe aInhba binding on compound microarray – biochemical, small-molecule microarray, 635/667 nm fluorescence, primary screen (AID 1148); conditions: higher = more signal;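 further: score merges 667nm spot fluorescence with signal-to-noise for antibody binding to printed compounds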
Torsin-1A (Homo sapiens) [8] = molecular target: Torsin-1A (Homo sapiens) (UniProt O14656); experiment: TOR1A wild-type binding on microarray – cell lysate, small-molecule microarray, lysate, 635/667 nm, primary screen (AID 1149); conditions: COS7 hTOR1A-WT lysate, 635 nm fluorescence, higher = more signal
Torsin-1A (Homo sapiens), sequence (O14656 whole entry, looked up): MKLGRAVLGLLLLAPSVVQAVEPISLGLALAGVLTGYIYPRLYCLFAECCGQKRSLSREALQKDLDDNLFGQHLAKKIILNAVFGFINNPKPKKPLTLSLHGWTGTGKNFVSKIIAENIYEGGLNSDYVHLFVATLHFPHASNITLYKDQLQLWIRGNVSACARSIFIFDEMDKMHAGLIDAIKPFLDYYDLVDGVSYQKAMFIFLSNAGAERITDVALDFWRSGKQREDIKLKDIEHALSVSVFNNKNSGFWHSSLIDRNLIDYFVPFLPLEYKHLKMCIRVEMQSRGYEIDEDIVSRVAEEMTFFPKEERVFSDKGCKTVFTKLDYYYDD

Torsin-1A (Homo sapiens) [9] = molecular target: Torsin-1A (Homo sapiens) (UniProt O14656); experiment: torsin A mutant lysate binding on microarrays – cell lysate, small-molecule microarray, COS7 lysate, 635/667 nm fluorescence, primary screen (AID 1150); conditions: COS7 hTOR1A mutant lysate, 635 nm fluorescence, higher = more signal;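 further: score pools 667 nm emission and signal to noise measuring lysate protein binding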
[10] = test system: Sonic hedgehog protein (Shh); experiment: Sonic hedgehog microarray binding compounds – biochemical, small-molecule microarray, 635/667 nm fluorescence, primary screen (AID 1151); conditions: 635 nm fluorescence, higher = more signal;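 further: Shh protein binding to compounds spotted on small-molecule microarray slides; score combines spot fluorescence intensity with signal-to-noise across triplicate slides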
[11] = optical density shifts of acrAB sulA E. coli – strain DRC41, OD650, 48 h, E. coli filamentation inducer project, primary screen (AID 1152); conditions: higher = more signal, called active from +8 up or from −8 down;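 further: E. coli MC1000 strain DRC41 lacking acrAB efflux pump and sulA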
[12] = probe aLefty1 binding on compound microarray – biochemical, small-molecule microarray, 635/667 nm fluorescence, primary screen (AID 1153); conditions: higher = more signal;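 further: score merges spot fluorescence with signal-to-noise ratio from the scanned slide images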
[13] = plasmodial surface anion channel blockers, osmotic lysis – cell-based, P. falciparum Indochina, OD700, 1 h, primary screen (AID 1154); conditions: P. falciparum Indochina infected RBC osmotic lysis, higher = more signal, called active from +8 up or from −8 down
[14] = plasmodial surface anion channel blockers, osmotic lysis – cell-based, P. falciparum Indochina, OD700, 2 h, primary screen (AID 1155);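 further: lysis reports solute entry through the parasite surface anion channel PSAC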; conditions: P. falciparum Indochina infected erythrocytes, higher = more signal, called active from +8 up or from −8 down
[15] = changes in parasitized red cell lysis, either direction – P. falciparum Indochina, OD700, 3 h, PSAC antagonist project, primary screen (AID 1156); conditions: P. falciparum-infected erythrocytes, osmotic lysis, higher = more signal, called active from +8 up or from −8 down
[16] = plasmodial surface anion channel blockers, osmotic lysis – cell-based, P. falciparum Indochina, OD700, 18 h, primary screen (AID 1157); conditions: P. falciparum Indochina infected erythrocytes, osmotic lysis OD700, 18 h; higher = more signal, called active from +8 up or from −8 down
[17] = S6 kinase pathway phospho-S6 level changes – cell-based, A549, cytoblot, luminescence, serum-stimulated, primary screen (AID 1158); conditions: 5 h, higher = more signal;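 further: serum-stimulated A549 lung adenocarcinoma cells; signal is phosphorylated S6 detected by cytoblot immunostaining with HRP secondary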
[18] = molecular target: NADPH oxidase 2 (Homo sapiens) (UniProt P04839); experiment: compounds shifting NOX2 Amplex Red fluorescence – cell-based, HEK293-NOX2, PMA-stimulated, NOX inhibitor project, primary screen (AID 1159); conditions: 45 min, higher = more signal, called active from +8 up or from −8 down; further: test concentration not given here
NADPH oxidase 2 (Homo sapiens), sequence (P04839 whole entry, looked up): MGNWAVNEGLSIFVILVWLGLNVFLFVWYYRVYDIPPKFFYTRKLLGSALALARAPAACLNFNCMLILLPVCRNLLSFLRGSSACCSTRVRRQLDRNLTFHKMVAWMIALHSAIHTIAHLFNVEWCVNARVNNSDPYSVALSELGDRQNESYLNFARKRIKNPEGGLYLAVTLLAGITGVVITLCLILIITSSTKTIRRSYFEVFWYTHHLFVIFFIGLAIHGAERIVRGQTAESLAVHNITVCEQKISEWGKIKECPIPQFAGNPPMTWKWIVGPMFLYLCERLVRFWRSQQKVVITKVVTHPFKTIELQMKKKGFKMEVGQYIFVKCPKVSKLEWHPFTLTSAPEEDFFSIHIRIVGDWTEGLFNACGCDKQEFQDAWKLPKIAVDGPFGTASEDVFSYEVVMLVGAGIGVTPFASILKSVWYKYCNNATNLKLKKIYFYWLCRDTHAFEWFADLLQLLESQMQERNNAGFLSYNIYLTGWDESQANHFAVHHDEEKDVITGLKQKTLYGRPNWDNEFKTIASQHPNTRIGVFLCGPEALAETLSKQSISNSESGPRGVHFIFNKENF

[19] = molecular target: NADPH oxidase 4 (Homo sapiens) (UniProt Q9NPH5); experiment: compounds shifting NOX4 Amplex Red fluorescence – cell-based, HEK293-NOX4, tetracycline-induced, NOX inhibitor project, primary screen (AID 1160); conditions: HEK293-NOX4, Amplex Red H2O2 fluorescence, 45 min; higher = more signal, called active from +8 up or from −8 down
NADPH oxidase 4 (Homo sapiens), sequence (Q9NPH5 whole entry, looked up): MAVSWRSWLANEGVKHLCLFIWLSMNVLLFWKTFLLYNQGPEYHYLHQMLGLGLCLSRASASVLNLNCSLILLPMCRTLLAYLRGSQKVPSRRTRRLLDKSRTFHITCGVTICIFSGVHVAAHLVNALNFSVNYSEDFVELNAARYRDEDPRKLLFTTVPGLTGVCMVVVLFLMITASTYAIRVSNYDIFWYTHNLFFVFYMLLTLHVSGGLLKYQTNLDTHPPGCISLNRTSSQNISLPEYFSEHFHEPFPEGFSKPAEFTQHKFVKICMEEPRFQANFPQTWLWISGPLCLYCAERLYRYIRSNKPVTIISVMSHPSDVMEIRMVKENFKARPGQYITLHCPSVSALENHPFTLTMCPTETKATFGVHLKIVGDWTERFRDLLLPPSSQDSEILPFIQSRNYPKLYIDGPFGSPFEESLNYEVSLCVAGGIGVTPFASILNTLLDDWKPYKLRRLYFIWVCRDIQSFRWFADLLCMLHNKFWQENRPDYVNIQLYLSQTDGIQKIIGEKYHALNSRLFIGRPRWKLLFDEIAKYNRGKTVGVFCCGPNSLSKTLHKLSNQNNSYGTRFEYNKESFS

[20] = molecular target: NADPH oxidase 5 (Homo sapiens) (UniProt Q96PH1); experiment: compounds shifting NOX5 Amplex Red fluorescence – cell-based, HEK293-NOX5, NOX inhibitor project, primary screen (AID 1161); conditions: HEK293-NOX5, ionomycin, 45 min, higher = more signal
NADPH oxidase 5 (Homo sapiens), sequence (Q96PH1 whole entry, looked up): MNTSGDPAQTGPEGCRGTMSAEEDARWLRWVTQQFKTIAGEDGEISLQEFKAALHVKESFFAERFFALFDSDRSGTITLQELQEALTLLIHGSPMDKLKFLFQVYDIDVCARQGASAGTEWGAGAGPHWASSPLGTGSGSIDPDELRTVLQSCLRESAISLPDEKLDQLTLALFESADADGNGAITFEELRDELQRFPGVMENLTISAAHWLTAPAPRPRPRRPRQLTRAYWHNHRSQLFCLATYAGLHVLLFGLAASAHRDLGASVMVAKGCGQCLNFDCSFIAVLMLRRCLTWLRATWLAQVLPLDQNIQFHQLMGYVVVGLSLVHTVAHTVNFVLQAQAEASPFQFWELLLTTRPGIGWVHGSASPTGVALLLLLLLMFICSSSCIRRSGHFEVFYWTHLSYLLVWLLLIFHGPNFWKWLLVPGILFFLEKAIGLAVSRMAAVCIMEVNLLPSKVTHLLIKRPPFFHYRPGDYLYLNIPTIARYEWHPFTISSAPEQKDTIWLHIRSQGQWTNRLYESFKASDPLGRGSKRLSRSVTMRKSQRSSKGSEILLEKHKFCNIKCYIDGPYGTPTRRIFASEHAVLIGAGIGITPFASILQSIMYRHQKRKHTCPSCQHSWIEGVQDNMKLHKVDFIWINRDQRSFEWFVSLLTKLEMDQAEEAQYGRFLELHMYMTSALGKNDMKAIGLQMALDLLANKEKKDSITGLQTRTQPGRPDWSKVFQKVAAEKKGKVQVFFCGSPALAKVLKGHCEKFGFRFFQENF

| SMILES | composite z-score [1] | z-score [2] | z-score [3] | z-score [4] | z-score [5] | composite z-score [6] | composite z-score [7] | composite z-score (Torsin-1A (Homo sapiens) [8]) | composite z-score (Torsin-1A (Homo sapiens) [9]) | composite z-score [10] | z-score [11] | composite z-score [12] | z-score [13] | z-score [14] | z-score [15] | z-score [16] | z-score [17] | z-score [18] | z-score [19] | z-score [20] |
| --- | --- | --- | --- | --- | --- | --- | --- | --- | --- | --- | --- | --- | --- | --- | --- | --- | --- | --- | --- | --- |
| C[N+](C)(C)CCCCNC(=O)[C@H]1C[C@H]2C(=O)N[C@@H](CCCC[N+](C)(C)C)C(=O)N2[C@H]1c1cccc(OCCO)c1 | 0.949 and 0.646 | -0.0036 (inactive) and -0.177 (inactive) | -0.281 (inactive) and 0.741 (inactive) | -0.667 (inactive) and -0.268 (inactive) | -0.393 (inactive) and -0.441 (inactive) | -0.853 and -0.0338 | -0.025 and 0.0631 | -1.08 and 1.03 | -0.879 and 2.09 | 2.21 and 2.31 | -0.398 (inactive) and -0.737 (inactive) | 0.266 and -0.483 | 1.37 (inactive) and 2.16 (inactive) | 0.244 (inactive) and 0.944 (inactive) | -0.706 (inactive) and 0.0108 (inactive) | 0.155 (inactive) and 0.23 (inactive) | 0.2 and -0.314 | -0.187 (inactive) and -1.8 (inactive) | -0.217 (inactive) and -0.934 (inactive) | 0.0197 and 0.0552 |
| C=CCN(Cc1ccccc1)C(=O)C1N(C(C)(C)CO)C(=O)C2C(C(=O)O)C3C=CC21O3 (stereo not given) | -0.578 and -0.945 | 0.283 (inactive) and 0.582 (inactive) | 1.51 (inactive) and -1.52 (inactive) | -0.224 (inactive) and -1.57 (inactive) | -0.141 (inactive) and -0.418 (inactive) | -1.56 and -1.49 | -0.231 and -0.213 | -0.396 and -3.85 | -1.19 and -2.15 | -1.17 and -1.73 | -0.511 (inactive) and 1.45 (inactive) | -0.144 and -0.779 | 0.0247 (inactive) and -0.244 (inactive) | 0.0843 (inactive) and -0.355 (inactive) | -1.15 (inactive) and -0.742 (inactive) | -0.255 (inactive) and -0.354 (inactive) | 0.0613 and -0.122 | 0.515 (inactive) and 0.043 (inactive) | 0.0722 (inactive) and 0.185 (inactive) | 0.793 and -0.0303 |
| COC(=O)[C@H](C)NC(=O)CCC1CC(OC(=O)NCCc2ccc(F)cc2)CC2(CCCC(COC(=O)NCCCN3CCCC3=O)O2)O1 (stereo not given in full) | 0.29 | -0.959 (inactive) | 0.0154 (inactive) | -0.704 (inactive) | 0.597 (inactive) | 0.953 | 0.117 | 0.273 | 0.268 | 1.07 | -0.184 (inactive) | -0.294 | -0.798 (inactive) | -0.744 (inactive) | 1.05 (inactive) | 0.298 (inactive) | 0.244 | 1.32 (inactive) | 0.113 (inactive) | -0.0138 |
